Bioassay records from PubChem BioAssay.
FMDV inh – antivirals against foot and mouth disease virus; FMDV antiviral cell-based qHTS; Potency, µM (titrated, usually from 57.9 µM), inactives show at the top dose activity change, negative = inhibition, actives largely listed as inhibitors; hit rate 1.2% among 410,000; calls by dose curve; tested in HEK293T cells; note: read-out not given here; nearly all actives have a fitted effect of over 45% in size
Lassa entry inh – Lassa virus entry inhibition | Lassa virus pseudotype entry inhibition, cell reporter | Potency, µM (titrated, usually from 37.9 µM), for the others: at the top dose activity change, negative = inhibition, usual class: inhibitors | hit rate 1.2% among 300,000; calls by dose curve; tested in HEK293 cells; note: nearly all actives have a fitted effect of over 50% in size
HCV inhibitor – HCV inhibition. Huh7.5.1 HCVcc-Cre infection, luciferase reporter, 44 h. Potency, µM (titrated, usually from 41.8 µM), without a hit: top-dose activity change, negative = inhibition, actives largely listed as inhibitors. hit rate 3.4% among 340,000; active = well fitted inhibition curve with a large enough effect; inconclusive = small, poorly fitted or top-dose-only effect, or another doubt; inactive = no such curve, though single readings can be large or run the other way
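Cells seeded at 1,000/well and cultured 4 h, then compounds added followed by HCVcc-Cre virus (~0.5 moi). After 44 h further culture, luciferase substrate was added, plates held 15 min at room temperature, and luminescence read for 15 sec.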
Vaccinia mCherry – vaccinia inhibition (mCherry reporter); Vaccinia virus mCherry reporter infection, fluorescence; Potency, µM (highest dose often 36.5 µM), without a hit: top-dose activity change, negative = inhibition, usual class: inhibitors; hit rate 0.63% among 310,000; AID 720579; calls by dose curve; tested in A549 cells; note: nearly all actives have a fitted effect of over 35% in size
Marburg entry inh – Marburg virus entry inhibition; Marburg virus pseudotyped entry inhibition, cell reporter; Potency, µM (series often up to 37.8 µM), for the others: at the top dose activity change, negative = inhibition, actives largely listed as inhibitors; hit rate 1.8% among 300,000; AID 540276; calls by dose curve; tested in HEK293 cells
VACV Venus inh – inhibitors of vaccinia virus (Venus reporter); Vaccinia virus Venus reporter expression, fluorescence; Potency, µM (top dose mostly 36.5 µM), without a hit: at the highest dose activity change, negative = inhibition, hits mostly inhibitors; hit rate 0.46% among 330,000; AID 720580; calls by dose curve; tested in A549 cells; note: nearly all actives have a fitted effect of over 30% in size
The depositor's hits bear a star; i = inactive; ? = inconclusive; · = not tested or not shown; ! = not confirmed by another sample; [ ] = remark or other dose. A selection: hits, their analogues and other compounds. The true share with any hit is near 5.3%. % is set by controls: 0 for no effect and ±100 for the full control effect; potency is the fitted concentration of half-maximal effect.

SMILES	FMDV inh	Lassa entry inh	HCV inhibitor	Vaccinia mCherry	Marburg entry inh	VACV Venus inh
Cc1cc(CNC(=O)COc2ccccc2F)c2ccccc2n1	-10%	-19%	25µM*	·	?	·
O=c1[nH]cnc2nc[nH]c12	18%	·	·	-8%	·	10%
O=[N+]([O-])c1ccc(-c2cc3ccccc3[nH]2)cc1	·	·	·	6%	·	-8%
CCn1cc(S(=O)(=O)c2ccc(OC)cc2)c(=O)c2cc(F)c(N3CCC(C)CC3)cc21	-11%	-24%[46.1 µM]	·	-7%	·	-13%
OCCOc1ccccc1	-12%	·	27%	14%	·	-2%
CC(=O)c1cccc(NC(=O)CN2C(=O)c3ccccc3Sc3ncccc32)c1	40µM*	-11%[46.1 µM]	·	-5%	·	4%
COc1cc(=O)n2c(c1C(=O)NCc1ccsc1)CCN(Cc1nc3ccccc3[nH]1)CC2	-4%	·	·	-9%	·	-15%
CC(C)NC(=O)c1cn(C2CCCN(C(=O)c3cc4ccccc4oc3=O)C2)nn1 (centres undefined)	-11%	·	·	-8%	·	-13%
O=C(CN1CCOCC1)NNc1c2ccccc2nc2ccccc12	18%	-18%[46.1 µM]	8.9µM*	?	-21%[46.1 µM]	-5%
CC(=O)OCC1O[C@@H](O[C@@H]2C[C@H]3C(C)(C)[C@H](OC(C)=O)CC[C@]3(C)[C@H]3CC[C@]45C[C@]4(CC[C@H]5[C@@H](C)C[C@@H](O)[C@H](O)C(C)(C)O)[C@@]32C)[C@H](O)[C@@H](O)[C@@H]1O (some centres undefined)	·	15µM*	-4%[8.37 µM]	·	?	·
O=C(C[n+]1cc(Br)cc(Br)c1)c1ccc(Cl)cc1	-3%	22%[46.1 µM]	32µM*	i	-21%[46.1 µM]	-2%
Cc1ccc2oc3c(c(=O)c2c1)C(c1cccc(O)c1)N(Cc1ccccc1Cl)C3=O (centres undefined)	21%	26%[46.1 µM]	·	-8%	4%[46.1 µM]	-4%
CC(C)OCCCNC(=O)CN1C(=O)COc2ccc(S(=O)(=O)N3CCOCC3)cc21	0%	-3%[46.1 µM]	·	2%	-6%[46.1 µM]	-10%
CCOc1cc(N2CCOCC2)c(OCC)cc1NC(=O)c1ccc(NC(C)=O)cc1	-20%	?	-4%	-12%	-16%[46.1 µM]	-10%
CC1=Nc2ccccc2/C1=C/c1ccc(N(C)C)cc1	·	·	·	-23%	·	-13%
CN1Cc2c(N3CCOCC3)nc(SCc3ccccc3)c(C#N)c2CC1(C)C	-11%	-2%	10µM*	·	?	·
Cc1cc(-c2ccccc2)nc(N/N=C/c2ccc(O)cc2O)n1	-11%	-18%[46.1 µM]	10µM*	?	?	?
CCCCNc1c(-c2ccc(SC3CCCCC3)c(OC)c2)nc2ccc(C)cn12	28µM*!	·	?	-30%	·	?
CCCCCCN1C[C@H](O)[C@@H](n2cc(C3CC3)nn2)C[C@H]1c1ccccc1	·	-2%[46.1 µM]	·	·	·	·
COc1ccc2c(c1)CC(N1CCN(C)CC1)c1cc(OC)ccc1S2 (centres undefined)	?	?	?	?	4µM*	?
COc1cc(-c2[nH]ncc2CN2CCN(c3cccc(C)n3)CC2)cc(OC)c1OC	-28%	·	11µM*	i[7.34 µM]	·	0%[7.34 µM]
COc1ccc(Cn2c(N)c(C(=O)NCc3ccco3)c3nc4ccccc4nc32)cc1OC	?	?	7.1µM*	-27%	?	-30%
COc1ccccc1N1CCN(Cc2cc(=O)oc3cc(C)ccc23)CC1	?	?	·	10%	·	-10%
Cc1ccccc1Nc1c(-c2cccc(N(C)C)c2)nc2ccc(Br)cn12	35%	12%[46.1 µM]	·	-13%	6%[46.1 µM]	-9%
COc1ccccc1CNc1ncnc2sc(C(=O)N3CCN(C)CC3)c(C)c12	3%	·	·	-7%	·	-5%
SMILES	FMDV inh	Lassa entry inh	HCV inhibitor	Vaccinia mCherry	Marburg entry inh	VACV Venus inh
Cc1cc2ccccn2c1C(=O)c1ccc([N+](=O)[O-])o1	?	?	11µM*	?	?	?
CN(/N=C/c1ccc(O)cc1O)c1nc(-c2ccccc2)cc(-c2ccccc2)n1	-4%	3%	?	?	?	20µM*
O=C(Nc1ccc(Cl)cc1)Nc1ccccc1Sc1ncc([N+](=O)[O-])s1	-13%	·	-18%	·	·	·
COc1ccc(C(=O)NCC(c2cccnc2)N2CCc3ccccc3C2)cc1OC (centres undefined)	-13%	6%[46.1 µM]	·	-3%	·	-5%
CC(C)Cc1nc(N2CCNCC2)c(C#N)c2c1CCC2	-12%	-2%	3.2µM*	-7%[7.34 µM]	?	-14%[7.34 µM]
C=CCOC(=O)C(C(C)=O)[C@@H](NC(=O)OC)c1ccc2ccccc2c1 (some centres undefined)	·	·	·	·	23%[14.2 µM]	·
COc1ccc(-c2csc(NC(=O)c3ccccc3S(C)(=O)=O)n2)cc1	25µM*	?	?	i	?	-7%
CCC(c1nnnn1CCc1ccccc1)N(Cc1ccco1)Cc1cc2cc(C)cc(C)c2[nH]c1=O (centres undefined)	?	?	10µM*	·	?	-21%
CC(=O)N(Cc1cccnc1)c1nc2c(C)cc(C)cc2s1	4%	1%[46.1 µM]	·	-11%	·	-3%
C[C@H]1CCC/C=C/C2C[C@H](O)CC2[C@H](O)/C=C/C(=O)O1 (some centres undefined)	-24%	1.2µM*	?	?	0.37µM*	?
CCOC(=O)[C@]12Cc3cc(N(C)C)ccc3[C@H]1N(Cc1ccccc1)C(=O)c1ccccc12	0%	·	11µM*	-27%	·	-27%
COc1ccc(CC(=O)N2CCN(c3ccccc3F)CC2)cc1OC	-22%	?	11µM*	-3%	?	-11%
N#CC1=C(c2ccccc2)/C(=C/c2ccccc2)OC1=O	6.3µM*	-25%	?	i	?	-1%
Oc1[nH]c2ccc(Br)cc2c1N=NC(=S)NCC1CCCO1 (centres undefined)	-23%	?	11µM*	-30%	5%[46.1 µM]	-17%
COc1cccc(N2CCN(c3ncnc4c3[nH]c3ccc(F)cc34)CC2C)c1 (centres undefined)	2µM*	2.8µM*	1.6µM*	·	?	7.1µM*
Oc1[nH]c2ccccc2c1N=NC(=S)NCC1CCCO1 (centres undefined)	-8%	?	?	-11%	-28%	-18%
COc1ccc(-c2nc3ccc(C)cn3c2NCc2ccccc2)cc1SC1CCCCC1	20µM*	·	?	i	·	?
COc1ccc(CN2CCN(Cc3cc(=O)oc4cc(C)ccc34)CC2)c(OC)c1OC	-2%	-22%[46.1 µM]	?	-13%	14µM*	-7%
O=C(c1ccco1)N1CCN(c2ncnc3c2cnn3-c2ccccc2)CC1	0%	-21%	-12%	·	?	-9%
COc1cccc(CN2CCOc3ccc(CN4C[C@@H](C)O[C@@H](C)C4)cc3C2)c1OC	-5%	·	·	i	·	-13%
C=CCn1c(C)cc(-c2csc(NC)n2)c1C	4%	-2%	?	8%	?	23%
CC(=O)c1ccc(C(=O)N(Cc2cccnc2)c2nc3c(C)c(C)ccc3s2)cc1	-12%	13µM*	·	-8%	·	-24%
COc1ccc(C(=O)Nc2ccc3c(c2)OCCO3)cc1	·	5.2µM*	-4%	i	6.5µM*	-8%
Cc1cc(C)c2[nH]c(O)c(N=NC(=S)NCC3CCCO3)c2c1 (centres undefined)	-6%	0%	-6%	-21%	8%	-15%
CC(C)Cc1nc(N2CCCCC2)c(C#N)c2c1CCC2	-18%	6%	-20%	2%	-16%	-1%
